Assay outcomes as filed in PubChem BioAssay.
An excerpt weighted towards active compounds, which were near 8% of everything screened.
RORgamma inh – ROR gamma (mouse) transcription inhibition | P51450 | Drosophila S2 Gal4-RORgamma UAS-luciferase reporter, 20 h | Potency, µM (titrated, usually from 53.6 µM), without a hit: top-dose activity change, negative = inhibition, most hits filed as inhibitors | 310,000 compounds, 5.4% hits | AID 2551; also: potency is read from the fitted curve at half-maximal effect; nearly all actives have a fitted effect of over 60% in size
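Luciferase reporter read in Schneider cells carrying Gal4-RORγ (mouse) and UAS-Photinus luciferase; cells given compound 1 h before 700 uM copper sulfate induction, then incubated 20 h at ambient temperature.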
FBPA coupling cs – inhibits coupling enzyme system, counter-screen for aldolase hits | activity change, negative = inhibition, % at 58.2 µM, hits read low | coupling enzyme system counterscreen, AmpLite Red fluorescence | 290,000 compounds, 0.67% hits; in the data active = activity change below about -30%
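Activity here indicates interference with the coupling reaction, not aldolase inhibition. Compounds at 57.5 uM final met coupling enzymes for 10 min at RT; substrate and AmpLite Red detection followed, with a 525/598 nm fluorescence read after 20 min.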
TSHR antagonist – human thyrotropin receptor antagonism; P16473; 330,000 compounds, 0.2% hits; activity change, negative = inhibition, % at 11.5 µM; TSHR-expressing cells, TSH-stimulated cAMP HTRF, 2 h; stronger effect = lower value;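 active = activity change below a set negative limit, meaning inhibition stronger than a set level, cut at about -70% in these data; inconclusive = activity change between two set negative limits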
Target sequence (P16473 whole entry, looked up): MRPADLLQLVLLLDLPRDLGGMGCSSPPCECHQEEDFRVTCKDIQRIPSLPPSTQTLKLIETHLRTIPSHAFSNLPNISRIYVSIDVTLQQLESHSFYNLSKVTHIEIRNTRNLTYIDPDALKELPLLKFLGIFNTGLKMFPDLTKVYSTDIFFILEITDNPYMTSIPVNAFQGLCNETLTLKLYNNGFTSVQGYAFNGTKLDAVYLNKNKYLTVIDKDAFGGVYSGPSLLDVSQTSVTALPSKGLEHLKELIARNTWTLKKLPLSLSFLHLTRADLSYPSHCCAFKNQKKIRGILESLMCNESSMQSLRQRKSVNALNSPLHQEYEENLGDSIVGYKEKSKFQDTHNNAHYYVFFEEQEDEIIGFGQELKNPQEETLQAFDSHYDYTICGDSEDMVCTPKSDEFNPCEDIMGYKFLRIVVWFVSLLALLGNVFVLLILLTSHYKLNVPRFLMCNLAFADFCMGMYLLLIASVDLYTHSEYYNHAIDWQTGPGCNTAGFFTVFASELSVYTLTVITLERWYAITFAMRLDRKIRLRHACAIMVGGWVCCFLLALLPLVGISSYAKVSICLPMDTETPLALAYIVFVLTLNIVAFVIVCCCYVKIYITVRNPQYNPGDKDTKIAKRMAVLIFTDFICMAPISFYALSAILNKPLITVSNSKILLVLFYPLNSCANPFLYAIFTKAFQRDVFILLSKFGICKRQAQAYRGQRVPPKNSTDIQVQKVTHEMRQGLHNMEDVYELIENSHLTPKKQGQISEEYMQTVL
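Antagonism was scored as loss of TSH-driven cAMP in TSHR cells, stimulated with 4nM TSH (EC80) for 2 hours at 37 deg C and detected by homogeneous HTRF competition immunoassay.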
Gal4-VP16 FLuc – Gal4-VP16 reporter inhibition counter-screen; Drosophila S2 Gal4-VP16 UAS-luciferase, luminescence, 20 h; 310,000 compounds, 3.5% hits; Potency, µM (top dose mostly 53.6 µM), inactives show at the highest dose activity, negative = inhibition, most hits filed as inhibitors; AID 2546;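 also: Gal4-VP16 expression switched on by copper sulfate through the metallothionein promoter; potency is read from the fitted curve at half-maximal effect; nearly all actives have a fitted effect of over 50% in size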
ELG1 DNA repair – inhibitors of ELG1-dependent DNA repair in HEK293T cells | HEK293T ELG1-luciferase reporter, luminescence, 16 h; DNA damage induced by 5-fluorouridine | Potency, µM (highest dose often 46.1 µM), without a hit: top-dose activity change, negative = inhibition, most hits filed as inhibitors | 330,000 compounds, 2.3% hits | AID 504467; also: potency is read from the fitted curve at half-maximal effect; nearly all actives have a fitted effect of over 55% in size
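Overnight (16 hr) co-exposure of 2,000 cells/well to 5-fluorouridine and compound at 37 °C preceded detection. Luciferase was quantified via ONE-Glo luminescence; loss of signal denotes inhibition.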
* hit, by the source's call; u = inconclusive; x = no result given; [ ] = another dose, or the depositor's remark. Unless noted, calls follow the shape of the dose curve; as a rule, active = well fitted curve in the direction sought with a large enough effect; inconclusive = small, poorly fitted or top-dose-only effect, or another doubt; inactive = no such curve, though single readings can be large; an effect the other way counts as inactive or inconclusive. % is scaled to controls: 0 for no effect and ±100 for the full control effect.

SMILES	RORgamma inh	FBPA coupling cs	TSHR antagonist	Gal4-VP16 FLuc	ELG1 DNA repair
CS(=O)(=O)c1ccc(S(=O)CC(=O)Oc2ccc(Cl)cc2)c([N+](=O)[O-])c1 (stereo not drawn)	4µM*	-27	0	-25%	u
COc1ccccc1CCNC(=O)C(=O)NCC1OCCN1C(=O)c1ccc(Cl)cc1 (stereo not drawn)	42%	1	6	-4%	0%
COc1ccc(NC(=S)N2CCc3ccccc32)cc1OC	8.9µM*	x	46	u	u
CCn1c(SCC(=O)Nc2cc3oc4ccccc4c3cc2OC)nnc1-c1cccs1	-32%	-2	-3	u	18µM*
Cc1ccc(/C=C2\SC(=S)N(CC(=O)Nc3cccnc3)C2=O)cc1	9%	0	5	-4%	14%
CCOc1ccc(S(=O)(=O)N2CCN=C2c2ccccc2)c(C)c1C	u	x	5	-1%	-11%
Cc1ccc2nc(NCCO)nc(-c3ccccc3)c2c1	-11%	0	-11	-6%	-8%
Cc1cccc(N(CC(=O)N/N=C/c2cc([N+](=O)[O-])ccc2Cl)S(C)(=O)=O)c1C	u	-59*	-7	2%	13%
O=C(C[C@H]1C/C=C\CC[C@H](Cc2ccc(F)cc2)C(=O)O[C@H](c2ccccc2)CNC1=O)N[C@H](CO)Cc1ccccc1	x	x	-20	x	10µM*
CCc1nnc(NS(=O)(=O)c2ccc(N=CC3=C(O)CC(C)(C)CC3=O)cc2)s1	-9%	4	0	5%	27%
CC1=NN(C(=O)c2ccc(Cn3nc(C)c(Br)c3C)cc2)C(O)(C(F)(F)F)C1 (stereo not drawn)	u	1	7	13µM*	-29%
Cc1cc(C)c(C)c(S(=O)(=O)N(C)C2CCN(C)CC2)c1C	-14%	1	-4	3%	5%
CCc1ccc(NC(=S)NC2CC3CCCC(C2)N3Cc2cccs2)cc1 (stereo not drawn)	2µM*	2	7	13µM*	-5%
COc1cccc(OC)c1C(=O)Oc1ccc2c(c1)O/C(=C\c1ccncc1)C2=O	u	0	-17	u	23µM*
COCCCNC(=S)Nc1cccc2ncccc12	-42%	-33*	5	2%	-12%
CC1(C)OC(C(O)(c2cc(C(F)(F)F)cc(C(F)(F)F)c2)c2cc(C(F)(F)F)cc(C(F)(F)F)c2)C(C(O)(c2cc(C(F)(F)F)cc(C(F)(F)F)c2)c2cc(C(F)(F)F)cc(C(F)(F)F)c2)O1 (stereo not drawn)	4%[10 µM]	0	x	0%[10 µM]	x
CC1CCC2C(=O)N3C(CCC(C)[C@H]3c3ccccc3Br)C(=O)N2C1c1ccccc1Br (stereo partly drawn)	0%[10 µM]	7	x	-6%[10 µM]	x
N#Cc1cc(Oc2cccc3cccnc23)c(-n2nnc3ccccc32)cc1C#N	u	-21	-34	6.3µM*	u
CCCc1nc(SCC(=O)Nc2nnc(CC)s2)c2c(=O)n(C)c(=O)n(C)c2n1	-21%	1	8	5µM*	u
COc1ccc(-c2nc3cnc(N4CCOCC4)nc3n(CCC#N)c2=O)cc1	-12%	0	x	-4%	x
Cc1cc(C(=O)COC(=O)c2cc(O)c3ccccc3c2O)c(C)n1CC1CCCO1 (stereo not drawn)	16µM*	-46*	4	-4%	0%
COc1ccc(S(=O)(=O)N2CCN(CC(=O)Nc3cc(C(F)(F)F)ccc3Cl)CC2)cc1	31%	-4	19	-3%	-3%
O=S(=O)(Nc1nc2ccccc2nc1N1CCN(c2ccccc2F)CC1)c1ccc(Cl)cc1	-6%	25	-13	-17%	18µM*
Cc1cc(C)nc(NC(=S)Nc2ccc(Br)cc2Cl)c1	0.56µM*	0	-1	u	13%
CC(C)(C)c1cc(NCc2ccccn2)n2ncc(-c3ccccc3)c2n1	0.45µM*	-6	-2	1.4µM*	4%
COc1cccc(C(=O)NCC(=O)N/N=C/c2c(C)[nH]c3ccccc23)c1	-10%	x	3	5%	6%
CC(C)[C@@H]1C(=O)N(S(C)(=O)=O)[C@H]2CCN(C(=O)/C=C\CN3CCCCC3)[C@@H]12	0%	0	x	5%	x
CCOC(=O)N1CCC(n2c(SCC(=O)OCc3ccccc3)nc3ccsc3c2=O)CC1	42%	0	-12	-5%	23µM*
O=C(CN(Cc1cccs1)C(=O)CSc1nnc(COc2ccccc2)o1)NC1CCCCC1	-4%	4	26	2%	18µM*
